The whole screen tested about 5,500 compounds, of which about 2,000 (36%) were called active. About 18% were inconclusive and are not listed. No stated cut-off is given here; in the data, active means normalized growth mostly below about 0.91 (no sharp cut-off); inconclusive means no clear call, values can overlap the other calls; inactive means mostly above about 0.92. The list shows a part of the results.
Assay: chemical genetic growth profiling, strain panel (AID 1159580);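 further: tested at 20 µM; growth read once vehicle control cultures reached saturation at 30 °C; 1 = growth at the plate median or of vehicle wells; lower values mean less growth of the strain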
Details: growth OD

Measured: normalized growth

CC1(C)O[C@H]2[C@H](O)C[C@](O)(C(N)=O)C[C@H]2O1
inactive: S. cerevisiae deletion strains, locus YJR075W, strain HOC1, active compounds read low 1.03 | S. cerevisiae deletion strains, locus YKL009W, strain mrt4, active compounds read low 1.04 | S. cerevisiae deletion strains, locus YKL068W, active compounds read low 1.01 | S. cerevisiae deletion strains, locus YKL085W, strain MDH1 (second series), active compounds read low 1.03 | S. cerevisiae deletion strains, locus YKL085W, strain MDH1, active compounds read low 1.03 | S. cerevisiae deletion strains, locus YKL160W, strain elf1, active compounds read low 1 | S. cerevisiae deletion strains, locus YKL190W, strain CNB1, active compounds read low 1.02 | S. cerevisiae deletion strains, locus YKR001C, strain vps1, active compounds read low 1.06 | S. cerevisiae deletion strains, locus YKR026C, strain gcn3, active compounds read low 1.01 | S. cerevisiae deletion strains, locus YKR091W, strain srl3, active compounds read low 1.02 | S. cerevisiae deletion strains, locus YLL001W, strain dnm1, active compounds read low 0.999 | S. cerevisiae deletion strains, locus YLL026W, active compounds read low 1.01 | S. cerevisiae deletion strains, locus YLL041C, strain sdh2, active compounds read low 1.02 | S. cerevisiae deletion strains, locus YLR027C, strain aat2, active compounds read low 1.03 | S. cerevisiae deletion strains, locus YLR039C, strain RIC1, active compounds read low 1.25 | S. cerevisiae deletion strains, locus YLR058C, strain SHM2, active compounds read low 1.04 | S. cerevisiae deletion strains, locus YLR102C, strain apc9, active compounds read low 1.01 | S. cerevisiae deletion strains, locus YLR113W, strain HOG1, active compounds read low 1.02 | S. cerevisiae deletion strains, locus YLR221C, strain rsa3, active compounds read low 1.02 | S. cerevisiae deletion strains, locus YLR258W, strain gsy2, active compounds read low 1.01 | S. cerevisiae deletion strains, locus YLR262C, strain YPT6 (second series), active compounds read low 1.08 | S. cerevisiae deletion strains, locus YLR268W, strain sec22, active compounds read low 1.05 | S. cerevisiae deletion strains, locus YLR320W, strain mms22, active compounds read low 1.03 | S. cerevisiae deletion strains, locus YLR330W, strain CHS5, active compounds read low 1.02 | S. cerevisiae deletion strains, locus YLR342W, strain FKS1 (second series), active compounds read low 1.03 | S. cerevisiae deletion strains, locus YLR342W, strain FKS1, active compounds read low 1.01 | S. cerevisiae deletion strains, locus YLR357W, strain rsc2, active compounds read low 1.01 | S. cerevisiae deletion strains, locus YLR370C, strain arc18, active compounds read low 1.02 | S. cerevisiae deletion strains, locus YLR371W, strain rom2, active compounds read low 1.05 | S. cerevisiae deletion strains, locus YLR384C, strain iki3, active compounds read low 1.02 | S. cerevisiae deletion strains, locus YLR418C, strain cdc73, active compounds read low 1.09 | S. cerevisiae deletion strains, locus YML016C, strain PPZ1, active compounds read low 1.03 | S. cerevisiae deletion strains, locus YML032C, strain rad52, active compounds read low 1.03 | S. cerevisiae deletion strains, locus YML120C, strain ndi1, active compounds read low 1.01 | S. cerevisiae deletion strains, locus YML124C, strain tub3, active compounds read low 1.02 | S. cerevisiae deletion strains, locus YMR058W, strain fet3, active compounds read low 1.02 | S. cerevisiae deletion strains, locus YMR078C, strain ctf18, active compounds read low 1.03 | S. cerevisiae deletion strains, locus YMR125W, strain sto1, active compounds read low 1 | S. cerevisiae deletion strains, locus YMR129W, active compounds read low 1.01 | S. cerevisiae deletion strains, locus YMR205C, strain PFK2, active compounds read low 1.02 | S. cerevisiae deletion strains, locus YMR223W, strain ubp8, active compounds read low 1.05 | S. cerevisiae deletion strains, locus YMR231W, strain pep5, active compounds read low 1.01 | S. cerevisiae deletion strains, locus YMR307W, strain GAS1, active compounds read low 1.27 | S. cerevisiae deletion strains, locus YNL067W, strain RPL9B, active compounds read low 1.01 | S. cerevisiae deletion strains, locus YNL071W, strain lat1, active compounds read low 1.03 | S. cerevisiae deletion strains, locus YNL153C, strain GIM3, active compounds read low 1.05 | S. cerevisiae deletion strains, locus YNL183C, strain NPR1, active compounds read low 0.945 | S. cerevisiae deletion strains, locus YNL209W, strain ssb2, active compounds read low 1.02 | S. cerevisiae deletion strains, locus YNL233W, strain BNI4, active compounds read low 1.07 | S. cerevisiae deletion strains, locus YNL248C, strain rpa49, active compounds read low 1.01 | S. cerevisiae deletion strains, locus YNL250W, strain rad50, active compounds read low 1.06 | S. cerevisiae deletion strains, locus YNL271C, strain bni1, active compounds read low 1.04 | S. cerevisiae deletion strains, locus YNL298W, strain CLA4, active compounds read low 1.02 | S. cerevisiae deletion strains, locus YNL307C, strain MCK1, active compounds read low 1.03 | S. cerevisiae deletion strains, locus YNL322C, strain KRE1 (second series), active compounds read low 1.01 | S. cerevisiae deletion strains, locus YNL322C, strain KRE1, active compounds read low 1.02 | S. cerevisiae deletion strains, locus YNR049C, strain mso1, active compounds read low 1.02 | S. cerevisiae deletion strains, locus YNR052C, strain pop2, active compounds read low 1.03 | S. cerevisiae deletion strains, locus YOL012C, strain htz1 0.602 | S. cerevisiae deletion strains, locus YOL147C, strain pex11, active compounds read low 1.01 | S. cerevisiae deletion strains, locus YOR001W, strain rrp6, active compounds read low 1.04 | S. cerevisiae deletion strains, locus YOR061W, strain CKA2, active compounds read low 1.03 | S. cerevisiae deletion strains, locus YOR069W, strain VPS5, active compounds read low 1.02 | S. cerevisiae deletion strains, locus YOR070C, strain gyp1, active compounds read low 1.01 | S. cerevisiae deletion strains, locus YOR080W, strain dia2, active compounds read low 1.01 | S. cerevisiae deletion strains, locus YOR083W, strain WHI5, active compounds read low 1.02 | S. cerevisiae deletion strains, locus YOR106W, strain vam3, active compounds read low 1.01 | S. cerevisiae deletion strains, locus YOR136W, strain idh2, active compounds read low 1.04 | S. cerevisiae deletion strains, locus YOR144C, strain elg1, active compounds read low 1.01 | S. cerevisiae deletion strains, locus YOR184W, strain ser1, active compounds read low 1.06 | S. cerevisiae deletion strains, locus YOR231W, strain MKK1, active compounds read low 0.989 | S. cerevisiae deletion strains, locus YOR265W, strain rbl2, active compounds read low 1.01 | S. cerevisiae deletion strains, locus YOR270C, strain vph1, active compounds read low 1.06 | S. cerevisiae deletion strains, locus YOR290C, strain snf2, active compounds read low 1.03 | S. cerevisiae deletion strains, locus YOR316C, strain cot1, active compounds read low 1.02 | S. cerevisiae deletion strains, locus YPL051W, strain arl3, active compounds read low 0.997 | S. cerevisiae deletion strains, locus YPL055C, strain LGE1, active compounds read low 1.09 | S. cerevisiae deletion strains, locus YPL078C, strain atp4, active compounds read low 1.01 | S. cerevisiae deletion strains, locus YPL106C, strain sse1, active compounds read low 0.996 | S. cerevisiae deletion strains, locus YPL240C, strain hsp82, active compounds read low 1.01 | S. cerevisiae deletion strains, locus YPL241C, strain CIN2, active compounds read low 1.02 | S. cerevisiae deletion strains, locus YPL256C, strain CLN2, active compounds read low 0.995 | S. cerevisiae deletion strains, locus YPR119W, strain clb2, active compounds read low 1.03 | S. cerevisiae deletion strains, locus YPR141C, strain kar3, active compounds read low 1.03 | S. cerevisiae deletion strains, locus YPR163C, strain tif3, active compounds read low 1.04 | S. cerevisiae deletion strains, locus YPR167C, strain met16, active compounds read low 1.04 | S. cerevisiae deletion strains, strain wtn01, active compounds read low 1.03 | S. cerevisiae strains, strain wild type, active compounds read low 1.06
